# Measured values taken from PubChem BioAssay (Tox21).
# Records with an inconclusive call do not appear. Values without a mark were called inactive. Active and inactive are the calls of the source. Calls come from the whole dose curve; as a rule, active = well fitted inhibition curve with a large enough effect in the signal ratio in the repeat runs; inconclusive = weak or mixed curves, or effect the other way; inactive = flat fitted curve, though single readings scatter; the % refers to the signal ratio.
# Test: qHTS assay for small molecule disruptors of the mitochondrial membrane potential (AID 720635)
# Settings: HepG2 mitochondrial membrane potential, Mito-MPS dye ratio; series mostly up to 83.2 µM; ratio activity, negative = MMP loss: at the top concentration
# Method in brief: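 Mitochondrial membrane potential tracked with Mito-MPS dye, red aggregates (ex 540/em 590 nm) against green monomers (ex 490/em 535 nm). Compound treatment 1 hr at 37C, dye 30 min in HepG2.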
# % is set by controls: 0 for no effect and ±100 for the full control effect; potency is the fitted concentration of half-maximal effect.
SMILES,"ratio activity, negative = MMP loss",Potency
Cc1ccc(NC(=O)N(C)C)cc1NC(=O)N(C)C,-17.4%,–
CC(C)(C)S,7.75% [at 95.3 µM],–
CCO[Si](C)(CCCOCC1CO1)OCC (stereo not given),10.8%,–
Cc1c[nH]c2ccccc12,-11.7%,–
O=C1OC[C@H](Cc2cccc(O)c2)[C@H]1Cc1cccc(O)c1,–,8.24 µM (active)
Nc1nc(-c2ccc([N+](=O)[O-])cc2)cs1,–,3.1 µM (active)
COC(OC)OC,10.8%,–
C[C@@H]1C[C@H]2[C@@H]3CCC4=CC(=O)C=C[C@]4(C)[C@@]3(F)[C@@H](O)C[C@]2(C)[C@@]1(O)C(=O)COP(=O)(O)O,–,inactive
COC(=O)c1sccc1S(N)(=O)=O,13.9%,–
COC(=O)CC(C(C)=O)C(=O)OC (stereo not given),21.2%,–
SCCc1cnccn1,19.7%,–
CC(=O)OCC(C)C,10.6%,–
O=[N+]([O-])C1(Br)COCOC1,–,48.6 µM (active)
Nc1ccn([C@H]2CS[C@@H](CO)O2)c(=O)n1,–,inactive
C=CC(=O)O,-19.9%,–
CN=C(N)NC(=O)Nc1c(C)cccc1C,1.92%,–
Cc1ccc2nc(N)[nH]c(=O)c2c1Sc1ccncc1,-14.8%,–
CCCCCCCC(=O)OCCCCCC,17.5%,–
COc1ccc(-n2nc(C(F)F)cc2-c2ccc(S(C)=O)cc2)cc1 (stereo not given),2.56%,–
O=c1[nH]c2cc(C(F)(F)F)c(N3CCOCC3)cc2n(CP(=O)(O)O)c1=O,12.8%,–
